Reference: PubChem BioAssay AID1159580 (chemical genetic matrix, 2015)
Where “and” joins values, the source holds several entries; their conditions need not be identical. Equal entries are not always repeated. The campaign covered roughly 5,500 compounds. About 2,000 (36%) were called active. Another 18% or so got no clear call; they are omitted. No stated cut-off is given here; in the data, active means normalized growth mostly below about 0.91 (no sharp cut-off); inconclusive means no clear call, values can overlap the other calls; inactive means mostly above about 0.92. Some of the results follow.

Assay: chemical genetic growth profiling, strain panel (AID 1159580);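 further: tested at 20 µM; growth read once vehicle control cultures reached saturation at 30 °C; 1 = growth at the plate median or of vehicle wells; lower values mean less growth of the strain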
Conditions: S. cerevisiae deletion strains, growth OD

Measured: normalized growth

OC(CCN1CCCC1)(c1ccccc1)C1CCCCC1 (centres undefined)
inactive: locus YAL021C, strain ccr4, active compounds read low 0.994 | locus YAL026C, strain drs2, active compounds read low 1 | locus YAL030W, strain snc1, active compounds read low 0.986 | locus YBL061C, strain skt5, active compounds read low 0.989 | locus YBR009C, strain hhf1, active compounds read low 1 | locus YBR021W, strain FUR4, active compounds read low 0.947 | locus YBR023C, strain chs3, active compounds read low 0.987 | locus YBR171W, strain sec66, active compounds read low 0.965 | locus YBR229C, strain ROT2, active compounds read low 0.988 | locus YBR231C, strain swc5, active compounds read low 0.977 | locus YBR279W, strain paf1, active compounds read low 1 | locus YCL011C, strain gbp2, active compounds read low 0.998 | locus YCL016C, strain dcc1, active compounds read low 1.01 | locus YCL029C, strain bik1, active compounds read low 0.985 | locus YCL061C, strain MRC1, active compounds read low 0.976 | locus YCL069W, strain vba3, active compounds read low 0.98 | locus YCR088W, strain abp1, active compounds read low 0.976 | locus YDL005C, strain med2, active compounds read low 0.984 | locus YDL035C, strain GPR1, active compounds read low 0.994 | locus YDL040C, strain nat1, active compounds read low 0.989 | locus YDL074C, strain BRE1, active compounds read low 1.01 | locus YDL101C, strain DUN1, active compounds read low 0.995 | locus YDL134C, strain PPH21, active compounds read low 0.99 | locus YDL185W, strain tfp1, active compounds read low 0.979 | locus YDL192W, strain arf1, active compounds read low 0.986 | locus YDR001C, strain nth1, active compounds read low 0.991 | locus YDR069C, strain doa4, active compounds read low 0.986 | locus YDR101C, strain arx1, active compounds read low 0.982 | locus YDR137W, strain rgp1, active compounds read low 1.05 | locus YDR150W, strain NUM1, active compounds read low 1 | locus YDR159W, strain sac3, active compounds read low 0.991 | locus YDR162C, strain NBP2, active compounds read low 0.995 | locus YDR195W, strain ref2 0.942 | locus YDR297W, strain sur2, active compounds read low 0.978 | locus YDR318W, strain mcm21, active compounds read low 0.973 | locus YDR334W, strain swr1, active compounds read low 0.983 | locus YDR335W, strain msn5, active compounds read low 0.981 | locus YDR388W, active compounds read low 0.976 | locus YDR392W, strain spt3, active compounds read low 1 | locus YDR502C, strain sam2, active compounds read low 1 | locus YEL003W, strain gim4, active compounds read low 0.975 | locus YEL037C, strain rad23, active compounds read low 0.982 | locus YEL061C, strain CIN8 (second series), active compounds read low 0.986 | locus YEL061C, strain CIN8, active compounds read low 0.998 | locus YER015W, strain faa2, active compounds read low 0.989 | locus YER016W, strain bim1, active compounds read low 0.998 | locus YER110C, active compounds read low 0.975 | locus YER111C, strain swi4, active compounds read low 1 | locus YER155C, strain BEM2 (second series), active compounds read low 0.946 | locus YER155C, strain BEM2, active compounds read low 0.99 | locus YER167W, strain BCK2, active compounds read low 0.992 | locus YFR010W, strain ubp6, active compounds read low 0.976 | locus YGL078C, strain dbp3, active compounds read low 0.985 | locus YGL086W, strain mad1, active compounds read low 0.994 | locus YGL167C, strain pmr1, active compounds read low 0.985 | locus YGL173C, strain kem1, active compounds read low 0.972 | locus YGL227W, strain vid30, active compounds read low 0.99 | locus YGL240W, strain doc1, active compounds read low 0.963 | locus YGL248W, strain PDE1, active compounds read low 0.996 | locus YGL253W, strain hxk2, active compounds read low 1.01 | locus YGR078C, strain PAC10, active compounds read low 0.998 | locus YGR135W, strain pre9, active compounds read low 0.983 | locus YGR229C, strain SMI1, active compounds read low 0.993 | locus YGR252W, strain gcn5, active compounds read low 1.01 | locus YHR013C, strain ard1, active compounds read low 1 | locus YHR027C, strain rpn1, active compounds read low 0.991 | locus YHR030C, strain SLT2, active compounds read low 0.987 and 1.02 | locus YHR079C, strain IRE1 (second series), active compounds read low 0.977 | locus YHR079C, strain IRE1, active compounds read low 1.02 | locus YHR094C, strain hxt1, active compounds read low 0.975 | locus YHR129C, strain ARP1, active compounds read low 1 | locus YHR142W, strain chs7, active compounds read low 0.999 | locus YHR200W, strain rpn10, active compounds read low 0.974 | locus YIL066C, strain RNR3, active compounds read low 0.989 | locus YIL073C, strain SPO22, active compounds read low 0.957 | locus YIL125W, strain kgd1, active compounds read low 0.967 | locus YIR030C, strain dcg1, active compounds read low 0.985 | locus YJL092W, strain hpr5, active compounds read low 0.969 | locus YJL095W, strain BCK1 (second series), active compounds read low 0.986 | locus YJL095W, strain BCK1, active compounds read low 1 and 1.03 | locus YJL115W, strain asf1, active compounds read low 0.987 | locus YJL129C, strain trk1, active compounds read low 0.973 | locus YJL134W, strain LCB3, active compounds read low 0.994 | locus YJL154C, strain vps35, active compounds read low 0.991 | locus YJL164C, strain tpk1, active compounds read low 1.01 | locus YJL166W, strain qcr8, active compounds read low 0.952 | locus YJL168C, strain set2, active compounds read low 0.974 | locus YJL187C, strain SWE1 (second series), active compounds read low 0.989 | locus YJL187C, strain SWE1, active compounds read low 0.996
